Consider 92 compounds from paper PMC4336329 (PLoS ONE, 2015).

In all, about 310,000 compounds went through this assay and about 14,000 (4.5%) showed an effect of 50% or more. The effect is printed as a negative number. For the sample, strong results were picked, then their nearest neighbours and some compounds at random.
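Also: peak tail current of the secondary pulse compared with the same well before compound.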

This assay deals with human ether-à-go-go-related gene (hERG) potassium channel (human, UniProt Q12809). Kind of assay: primary screen, population patch clamp on CHO cells stably expressing hERG; higher = less effect of the substance.
Sequence of human ether-à-go-go-related gene (hERG) potassium channel (Q12809 whole entry, looked up): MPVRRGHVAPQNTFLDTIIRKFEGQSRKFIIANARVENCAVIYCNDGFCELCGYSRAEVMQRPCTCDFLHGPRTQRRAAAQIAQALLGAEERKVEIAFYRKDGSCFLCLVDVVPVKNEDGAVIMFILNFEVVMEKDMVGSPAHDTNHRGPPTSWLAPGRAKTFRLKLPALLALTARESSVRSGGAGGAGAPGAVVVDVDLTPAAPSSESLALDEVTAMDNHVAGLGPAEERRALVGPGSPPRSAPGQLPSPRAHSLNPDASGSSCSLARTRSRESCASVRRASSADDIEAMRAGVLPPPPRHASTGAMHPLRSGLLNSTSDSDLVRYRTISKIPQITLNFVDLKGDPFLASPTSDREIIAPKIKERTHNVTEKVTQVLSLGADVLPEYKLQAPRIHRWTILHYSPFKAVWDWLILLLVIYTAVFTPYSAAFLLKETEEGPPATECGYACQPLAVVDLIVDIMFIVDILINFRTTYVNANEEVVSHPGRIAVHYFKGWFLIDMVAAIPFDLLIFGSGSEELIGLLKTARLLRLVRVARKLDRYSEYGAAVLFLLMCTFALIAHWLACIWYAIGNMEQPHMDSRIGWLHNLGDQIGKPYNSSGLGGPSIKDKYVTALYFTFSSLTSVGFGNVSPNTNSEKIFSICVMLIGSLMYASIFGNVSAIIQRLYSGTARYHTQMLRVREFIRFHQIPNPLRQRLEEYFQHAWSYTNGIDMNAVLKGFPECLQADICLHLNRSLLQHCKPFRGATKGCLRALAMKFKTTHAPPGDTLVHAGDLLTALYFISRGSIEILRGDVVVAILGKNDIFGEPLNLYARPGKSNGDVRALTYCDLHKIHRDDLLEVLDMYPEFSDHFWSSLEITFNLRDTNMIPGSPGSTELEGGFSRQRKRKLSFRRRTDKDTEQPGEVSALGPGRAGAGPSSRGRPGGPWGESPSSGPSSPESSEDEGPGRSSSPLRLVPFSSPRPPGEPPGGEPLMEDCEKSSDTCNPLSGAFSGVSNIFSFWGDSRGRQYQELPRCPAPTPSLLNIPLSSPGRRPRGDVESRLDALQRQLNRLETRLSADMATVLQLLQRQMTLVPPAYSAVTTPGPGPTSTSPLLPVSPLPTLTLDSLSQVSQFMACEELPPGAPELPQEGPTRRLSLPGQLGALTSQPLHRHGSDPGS
For `Cc1ccn(CCNC(=O)C2CCC(=O)N(Cc3ccc(Cl)cc3)C2)n1` (centres unmarked), the “hERG current change (%, negative = inhibition) at 10uM” value was found to be -3.57%.
Turning to `Cc1cc(NS(=O)(=O)c2ccc(NC(=O)CSc3nnc(-c4ccco4)n3C)cc2)nc(C)n1`, the “hERG current change (%, negative = inhibition) at 10uM” value was 5.75%.
With `COc1ccc(Cc2nc3ccc(C(=O)N(C)C(C)c4ccon4)cc3o2)cc1` (centres unmarked), the “hERG current change (%, negative = inhibition) at 10uM” value is given as -3.64%.
As to `N#CC1=C(SCc2ccccc2)NC(=O)C(C#N)C12CCCC2` (centres unmarked), the “hERG current change (%, negative = inhibition) at 10uM” value is 1.97%.
As for `CCNS(=O)(=O)c1ccc(Br)c(OC)c1`, the “hERG current change (%, negative = inhibition) at 10uM” value came out at 10.4%.
In the case of `O=C(Nc1ccc2c(c1)OCO2)C(=O)c1c[nH]c2ccccc12`, the “hERG current change (%, negative = inhibition) at 10uM” value worked out at 22.3%.
In the case of `CC(C(=O)N1CCOCC1)N1C(=O)c2cccc3cccc(c23)C1=O` (centres unmarked), the “hERG current change (%, negative = inhibition) at 10uM” value is 16.6%.
As for `O=S(=O)(Nc1ncccn1)c1ccc(NC(=S)N2CCN(Cc3ccc(F)cc3Cl)CC2)cc1`, the “hERG current change (%, negative = inhibition) at 10uM” value is given as 22%.
On to `CCOC(=O)/C=C/c1ccc2c(c1)S(=O)(=O)N(Cc1ccc(OC)cc1)[C@H]2CC(=O)OCC`, for which the “hERG current change (%, negative = inhibition) at 10uM” value is -18.2%.
Consider `CN(C)c1ccc(C=Nc2cnn(C)c2C(N)=O)cc1`, for which the “hERG current change (%, negative = inhibition) at 10uM” value stood at 0.759%.
Turning to `CCCc1cc(C(=O)NCc2ccco2)no1`, the “hERG current change (%, negative = inhibition) at 10uM” value amounted to 9.57%.
In the case of `COCCn1c(SCC(=O)/C=C2\N(C)c3ccccc3C2(C)C)nnc1-c1ccncc1`, the “hERG current change (%, negative = inhibition) at 10uM” value is reported as -37.4%.
Regarding `Cc1cc(NS(=O)(=O)c2ccc(NC(=O)CCc3ccccc3)cc2)no1`, the “hERG current change (%, negative = inhibition) at 10uM” value was determined as 12.2%.
`COc1ccccc1N(Cc1ccccc1)S(=O)(=O)c1cccc(C(=O)Nc2ccccn2)c1`: the “hERG current change (%, negative = inhibition) at 10uM” value came to 10.5%.
As for `Cc1nc2c3cc(Cl)ccc3n(CCN3CCCCC3)c2s1.Cl`, the “hERG current change (%, negative = inhibition) at 10uM” value is -70%.
Next, `COc1ccc(/C=N/n2cnc3c([nH]c4ccc(F)cc43)c2=O)cc1CN1CCCC1`: -68%.
In the case of `CCOC(=O)c1nn(-c2ccccc2F)c(-c2ccccc2)c1C(=O)c1ccccc1`, the “hERG current change (%, negative = inhibition) at 10uM” value is on record as 7.34%.
With `CCC(C(=O)NCc1ccco1)n1nc(C)c2c(C)n(-c3ccccc3)nc2c1=O` (centres unmarked), the “hERG current change (%, negative = inhibition) at 10uM” value was -8.91%.
Next, `O=c1c2[nH]c3ccc(F)cc3c2ncn1CCCn1ccnc1`: -61.1%; `CC(=O)c1ccc(OCCCC(=O)N2CCN(S(=O)(=O)c3ccc(C)cc3C)CC2)cc1`: -40.8%.
Regarding `CC1=C(C(=O)OCC2CCCO2)C(c2ccccc2Cl)NC(=O)N1` (centres unmarked), the “hERG current change (%, negative = inhibition) at 10uM” value is reported as 14.1%.
On to `CCc1ccc(NC(=O)CSc2nnnn2-c2cccnc2)cc1`, for which the “hERG current change (%, negative = inhibition) at 10uM” value is -15.4%.
Next, `O=C(O)C(Cc1c[nH]c2ccccc12)N1C(=O)C2C3c4ccccc4C(c4ccccc43)[C@@H]2C1=O` (some centres unmarked): 18%; `COc1ccc(C(CNC(=O)COc2ccc(F)cc2Cl)N2CCCCC2)cc1` (centres unmarked): -8.7%; `CCOc1ccc(NC(=S)N2CCCN(Cc3cccc(Cl)c3)C2)cc1`: -17.6%.
Under `O=S(=O)(c1ccc(Nc2ccc3c(c2)OCO3)nc1)N1CCOCC1` stands -13.2%.
With `CSc1nc(NCCCN(C)C)c2c3c(sc2n1)CN(C)CC3`, the “hERG current change (%, negative = inhibition) at 10uM” value is 1.56%.
Next, `O=C(CN1C(=O)C2CCCCC2C1=O)Nc1ccc(OC(F)F)c(Cl)c1` (centres unmarked): -2.68%; `COc1ccc(/C=N/n2cnc3c([nH]c4ccc(C)cc43)c2=O)cc1CN1CCCC1`: -63.2%.
Next, `COc1ccc(C(=O)NN(C)c2nc(-c3ccccc3)nnc2C(F)(F)F)cc1`: 7%; `COCCNC(=O)c1cc(-c2ccccc2)nn1CC1CC(c2cccc([N+](=O)[O-])c2)=NO1` (centres unmarked): -50.6%; `O=C1NC(c2ccc3c(c2)OCO3)Nc2ccccc21` (centres unmarked): 10.5%.
On to `C=CCNC(=O)CN(CCc1ccccc1)S(=O)(=O)c1ccccc1`, for which the “hERG current change (%, negative = inhibition) at 10uM” value is recorded as -17.6%.
In the case of `O=C(Nc1cccc(Cl)c1)c1cncn1-c1ccc(F)cc1`, the “hERG current change (%, negative = inhibition) at 10uM” value is -68.1%.
Turning to `O=C(Nc1nnc(-c2ccc(Br)cc2)o1)c1cccc(N2C(=O)CCC2=O)c1`, the “hERG current change (%, negative = inhibition) at 10uM” value is 13.4%.
With `CCN(CCCCCCN)c1ccc2c(=O)[nH][nH]c(=O)c2c1`, the “hERG current change (%, negative = inhibition) at 10uM” value is 6.75%.
As for `COc1ccc(C(=O)Nc2ccc3c(c2)nc(CN2CCCC2)n3C)cc1`, the “hERG current change (%, negative = inhibition) at 10uM” value is listed as -44.4%.
Under `COC(=O)CCCC(=O)N1CCCC(N(C)CCc2ccccc2)C1` (centres unmarked) stands -40.6%; under `COc1cccc(OCc2cc(C(=O)NC(C)c3cnn(C)c3C)no2)c1` (centres unmarked), -2.65%; under `CN1C(N)=NC(=O)/C1=C\c1ccc(Br)cc1`, 8.35%.
Under `CCc1ccc(OCC(=O)O/N=C(\N)c2ccncc2)c(Br)c1` stands 10.2%; under `CCOCCCn1c(=NC(C)=O)c(C#N)cc2c(=O)n3cccc(C)c3nc21`, -41.8%.
For `O=C(CSc1ccccc1)N1CCCC(N2CCN(c3cccc(Cl)c3)CC2)C1` (centres unmarked), the “hERG current change (%, negative = inhibition) at 10uM” value was -54.1%.
Turning to `CN(C)CCN1C(=O)C2C3C=CC(C3)C2C1=O` (centres unmarked), the “hERG current change (%, negative = inhibition) at 10uM” value was 20.6%.
For the compound `CC(=O)N1CCOc2ccc(S(=O)(=O)N3CCCCC3)cc21`, the “hERG current change (%, negative = inhibition) at 10uM” value is listed as 11.6%.
`COc1ccc(COC(=O)C2=C(C)NC(=O)NC2c2cccc(OC)c2OC)cc1` (centres unmarked): the “hERG current change (%, negative = inhibition) at 10uM” value was 5.25%.
As for `O=C(/C(C=Nc1ccc(Br)cc1)=C(/O)c1ccco1)C(F)(F)F`, the “hERG current change (%, negative = inhibition) at 10uM” value is listed as -52.6%.
With `CN(C)/N=C/c1ccc(OS(=O)(=O)c2ccccc2)cc1`, the “hERG current change (%, negative = inhibition) at 10uM” value was 8.55%.
As to `CCN(CC)S(=O)(=O)c1ccc(N2CCCC2)c(NC(=O)c2ccccc2OC)c1`, the “hERG current change (%, negative = inhibition) at 10uM” value was -65.7%.
Turning to `COc1ccc(Cc2noc(CN(C)CC3(N4CCOCC4)CCCCC3)n2)cc1OC`, the “hERG current change (%, negative = inhibition) at 10uM” value was -15.5%.
Under `CCOC(=O)C1=C(C)NC(SCC(N)=O)=C(C#N)C1c1cccs1` (centres unmarked) stands -13.2%; under `Cc1ccc(-n2cnc3ncnc(-c4ccccc4)c32)cc1`, -6.83%; under `N#CC1=C(N)Oc2n[nH]c(-c3ccccn3)c2C1c1c(F)cccc1Cl` (centres unmarked), -3.23%.
For `CCOCCCn1c(SCC(=O)Nc2ccccc2OC)nc2ccccc2c1=O`, the “hERG current change (%, negative = inhibition) at 10uM” value is on record as -45%.
`O=C1C=C(c2cccc(Cl)c2)C[C@@H](c2ccc(Cl)cc2)C1`: the “hERG current change (%, negative = inhibition) at 10uM” value turned out to be 24.4%.
For the compound `O=C(O)c1ccc(CSc2nnc(-c3ccc(Cl)cc3)o2)cc1`, the “hERG current change (%, negative = inhibition) at 10uM” value is given as 26.5%.
Next, `CCOC(=O)N1CCC(NS(=O)(=O)c2ccc3c(c2)CCN3C(C)=O)CC1`: -0.517%; `O=C(Nc1c(F)cc(F)cc1Br)c1cccnc1`: 8.61%.
Consider `CCCCc1c(O)nc2sccn2c1=O`, for which the “hERG current change (%, negative = inhibition) at 10uM” value was found to be -2%.
Under `CCN(CCCNC(=O)Cn1ncc2c([nH]c3ccc(C)cc32)c1=O)c1ccccc1` stands 19%; under `Cc1ccccc1NC(=O)CSc1nnc(CNC(=O)c2ccc3c(c2)OCO3)n1C`, 1.34%; under `CN(Cc1c(C(=O)N/N=C/c2ccccc2)nnn1-c1nonc1N)C1CCCCC1`, 8.4%.
For the compound `COc1ccccc1N1C(=O)NC(=O)C(CCc2ccncc2)(CCc2ccncc2)C1=O`, the “hERG current change (%, negative = inhibition) at 10uM” value is reported as -46.6%.
For the compound `Cc1occc1-c1nnc(SCC(=O)Nc2c(F)cccc2F)n1C`, the “hERG current change (%, negative = inhibition) at 10uM” value was -7.23%.
In the case of `CCc1cc(=O)oc2cc(OCC(=O)NCCCN3CCOCC3)c(Cl)cc12`, the “hERG current change (%, negative = inhibition) at 10uM” value is recorded as 4.59%.
`Cl.OCCN1CCN(c2nc(NCc3ccco3)c3ccccc3n2)CC1`: the “hERG current change (%, negative = inhibition) at 10uM” value is -75.3%.
Under `CC(C)c1ccc(N(C(=O)c2csnn2)C(C(=O)NC2CCCC2)c2ccncc2)cc1` (centres unmarked) stands -57.8%; under `COc1ccccc1CN(CC(=O)NCc1ccc2c(c1)OCO2)C(=O)c1csnn1`, -34.2%; under `CCOC(=O)C(NC(=O)c1cccnc1)(Nc1cccc(C)n1)C(F)(F)F` (centres unmarked), 1.24%.
Turning to `COc1cccc(NC(=O)CN(C)CC(=O)c2c(N)n(Cc3ccccc3)c(=O)n(C)c2=O)c1`, the “hERG current change (%, negative = inhibition) at 10uM” value is on record as -8.12%.
As for `CCN(CCCNC(=O)C1CCC(=O)N1Cc1ccc(C)cc1)c1cccc(C)c1` (centres unmarked), the “hERG current change (%, negative = inhibition) at 10uM” value is -24.9%.
Take `COc1ccc(NC(=O)c2cc([N+](=O)[O-])ccc2N2CCN(C)CC2)cc1`: the “hERG current change (%, negative = inhibition) at 10uM” value amounted to -43.4%.
For the compound `Cc1cccc(NC(=O)c2cc3c(=O)n4ccccc4nc3n(CC(C)C)c2=N)c1`, the “hERG current change (%, negative = inhibition) at 10uM” value is listed as -78%.
For the compound `CCc1nnc(NC(=O)C2(C)COC(c3ccc(OC)cc3)OC2)s1` (centres unmarked), the “hERG current change (%, negative = inhibition) at 10uM” value is reported as 10.1%.
`O=C(Cc1ccccc1)Nc1scc(-c2ccccc2)c1C(=O)N1CCOCC1`: the “hERG current change (%, negative = inhibition) at 10uM” value was -57.4%.
Under `CCCCC(=O)Nc1ccc(C(=O)N2CCCC(C(=O)OCC)C2)cc1` (centres unmarked) stands 7.66%; under `Cc1ccc(/C=C(\NC(=O)c2ccccc2)C(=O)NCC2CCCO2)o1` (centres unmarked), -5.4%.
Under `O=C(NNC(=O)C1CC=CCC1C(=O)O)c1ccc(Cl)cc1` (centres unmarked) stands 20.6%; under `COc1ccc(N(C(=O)c2csnn2)C(C(=O)NC2CCCC2)c2ccccc2)cc1` (centres unmarked), -9.35%; under `CCCCN(C)CCNC(=O)c1ccc(Cn2c(=S)[nH]c3ccc(Br)cc3c2=O)cc1`, -41%.
`CN(C)c1cccc(NC(=O)c2ccco2)c1`: the “hERG current change (%, negative = inhibition) at 10uM” value is reported as -73.3%.
Turning to `CCCc1cnc(N2CCN(C(=O)c3ccc(OC)cc3)CC2)nc1`, the “hERG current change (%, negative = inhibition) at 10uM” value is on record as -52.4%.
For the compound `CC(=O)c1c(CSc2ccccc2)oc2ccc(O)c(CN(C)C)c12.Cl`, the “hERG current change (%, negative = inhibition) at 10uM” value is reported as -70.8%.
`CCOC(=O)C1CCCN(C(=O)COc2ccc(N(C)S(=O)(=O)c3ccc(C)cc3)cc2)C1` (centres unmarked): the “hERG current change (%, negative = inhibition) at 10uM” value is -56.8%.
In the case of `CCCCc1cn(C[C@H]2CC[C@@H]([C@@H]3CC[C@H](Cn4cc(CCCC)nn4)O3)O2)nn1`, the “hERG current change (%, negative = inhibition) at 10uM” value is given as -54.9%.
Under `Cc1c(CC(=O)N2CCN(C(=O)C3COc4ccccc4O3)CC2)c(=O)oc2c(O)c(O)ccc12` (centres unmarked) stands -0.208%.
`Cn1c(=O)[nH]c(=O)c2c1nc(OC(=O)c1ccccc1)n2CC(O)COc1ccccc1` (centres unmarked): the “hERG current change (%, negative = inhibition) at 10uM” value was 23.2%.
Consider `CCCNC(=O)c1c(C)cc(=O)oc1C`, for which the “hERG current change (%, negative = inhibition) at 10uM” value is recorded as -6.11%.
`CCNC(=O)CN(CCc1ccccc1)S(C)(=O)=O`: the “hERG current change (%, negative = inhibition) at 10uM” value was 17.8%.
For the compound `Cc1ccc(C(=O)OC2CCOC2=O)cc1NC(=O)c1ccco1` (centres unmarked), the “hERG current change (%, negative = inhibition) at 10uM” value is listed as 0.0901%.
For `Cc1cc(Cl)nc(-n2nc(C)cc2C)n1`, the “hERG current change (%, negative = inhibition) at 10uM” value is 2.6%.
Next, `CC(C)CCNC(=O)CN1N=C(c2ccc(Cl)cc2)CCC1=O`: -15.8%.
